Experimental data from PubChem BioAssay (NCATS).
Results filed as inconclusive are left out. The source made the active and inactive calls. Unless noted, calls come from the whole dose curve.

Test: Cell Viability - BJ (AID 421);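 note: cells exposed to compound for 40 hours at 37 °C before readout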
Conditions: BJ fibroblast viability, qHTS
Outline: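 Normal human BJ foreskin fibroblasts, 1500/well in complete medium, treated 40 hr at 37 °C. Cellular ATP by CellTiter-Glo luminescence; normalized to DMSO and 100 uM tamoxifen, AC50 from Hill fit.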
Potency is the fitted concentration of half-maximal effect.

Q: With `O=C(O)C(Br)Br` as the compound, how does the Potency read?
A: > 92 µM (inactive)

Q: With `Cc1ccc(OP(=O)(Oc2ccc(C)cc2)Oc2ccc(C)cc2)cc1` as the compound, how does the Potency read?
A: > 92 µM (inactive)

Q: With `Oc1c(Cl)c(Cl)cc(Cl)c1Cl` as the compound, how does the Potency read?
A: > 92 µM (inactive)

Q: Which Potency does the source give for `Nc1ccc(Cc2ccc(N)c(Cl)c2)cc1Cl` here?
A: > 92 µM (inactive)

Q: For `CN(C)c1ccc(N(C)C)cc1`, which Potency is on record?
A: > 92 µM (inactive)

Q: Which Potency does the source give for `Brc1ccc(Oc2ccc(Br)cc2Br)c(Br)c1` here?
A: > 92 µM (inactive)

Q: With `O=[N+]([O-])c1c(Cl)c(Cl)c(Cl)c(Cl)c1Cl` as the compound, how does the Potency read?
A: > 92 µM (inactive)

Q: With `CN1CSC(=S)N(C)C1` as the compound, how does the Potency read?
A: > 92 µM (inactive)

Q: For `ClCC(Cl)Cl`, which Potency is on record?
A: > 92 µM (inactive)

Q: Which Potency does the source give for `C=CC(=O)OCCO` here?
A: > 92 µM (inactive)

Q: For `CC(C)Br`, which Potency is on record?
A: > 92 µM (inactive)

Q: Which Potency does the source give for `O=[N+]([O-])c1ccc(O)c([N+](=O)[O-])c1` here?
A: > 92 µM (inactive)

Q: For `CC(C)[N+](=O)[O-]`, which Potency is on record?
A: > 92 µM (inactive)

Q: Which Potency does the source give for `CCCC[N+](=O)[O-]` here?
A: > 92 µM (inactive)

Q: For `Cc1cc(-c2cc(C)c(N)c(C)c2)cc(C)c1N`, which Potency is on record?
A: > 92 µM (inactive)

Q: Which Potency does the source give for `Nc1cc(Cl)ccc1O` here?
A: > 92 µM (inactive)

Q: Which Potency does the source give for `CCN(N=O)C(N)=O` here?
A: > 92 µM (inactive)

Q: For `N#CC(Cl)(Cl)Cl`, which Potency is on record?
A: > 92 µM (inactive)

Q: Which Potency does the source give for `CCCCC(CC)COC(=O)c1ccc(C(=O)OCC(CC)CCCC)c(C(=O)OCC(CC)CCCC)c1` (configuration not stated) here?
A: > 92 µM (inactive)

Q: For `O=C(O)C(Br)CBr` (configuration not stated), which Potency is on record?
A: > 92 µM (inactive)

Q: Which Potency does the source give for `Nc1c(Br)cc([N+](=O)[O-])cc1[N+](=O)[O-]` here?
A: > 92 µM (inactive)

Q: Which Potency does the source give for `O=[N+]([O-])c1ccccc1CCl` here?
A: > 92 µM (inactive)

Q: With `Cc1cc(C)cc(OP(=O)(Oc2cc(C)cc(C)c2)Oc2cc(C)cc(C)c2)c1` as the compound, how does the Potency read?
A: > 92 µM (inactive)

Q: Which Potency does the source give for `N#CC(Br)Br` here?
A: > 92 µM (inactive)

Q: For `O=C(O)C(Cl)Br` (configuration not stated), which Potency is on record?
A: > 92 µM (inactive)

Q: For `COP(=S)(OC)SCn1nnc2ccccc2c1=O`, which Potency is on record?
A: > 92 µM (inactive)

Q: Which Potency does the source give for `Nc1ccc([N+](=O)[O-])cc1N` here?
A: > 92 µM (inactive)

Q: Which Potency does the source give for `O=C(O)c1cccc(Cl)c1` here?
A: > 92 µM (inactive)

Q: For `Cc1cc(N=Nc2ccccc2C)ccc1N`, which Potency is on record?
A: > 92 µM (inactive)

Q: With `OCCCCO` as the compound, how does the Potency read?
A: > 92 µM (inactive)

Q: For `O=[N+]([O-])c1cc(Cl)c(Cl)c(Cl)c1`, which Potency is on record?
A: > 92 µM (inactive)

Q: With `CC(C)(COCC1CO1)COCC1CO1` (configuration not stated) as the compound, how does the Potency read?
A: > 92 µM (inactive)

Q: Which Potency does the source give for `Cc1ccc2c(c1N)C(=O)c1ccccc1C2=O` here?
A: > 92 µM (inactive)

Q: With `COc1ccccc1N` as the compound, how does the Potency read?
A: > 92 µM (inactive)

Q: With `CC(C)(C)OOC(=O)c1ccccc1` as the compound, how does the Potency read?
A: > 92 µM (inactive)

Q: For `c1ccc(N=NNc2ccccc2)cc1`, which Potency is on record?
A: > 92 µM (inactive)

Q: With `COC(C)(C)C` as the compound, how does the Potency read?
A: > 92 µM (inactive)

Q: Which Potency does the source give for `C(CCOCC1CO1)COCC1CO1` (configuration not stated) here?
A: > 92 µM (inactive)

Q: Which Potency does the source give for `CN(C)c1ccc(N)cc1` here?
A: 28.3 µM (active)

Q: For `O=[N+]([O-])/C=C/c1ccccc1`, which Potency is on record?
A: > 92 µM (inactive)

Test: Cell Viability - Jurkat (AID 426;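 active = dose-dependent loss of cell ATP signal giving a full or clear fitted curve, ranked by lower potency value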)
Conditions: qHTS
Outline: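 Jurkat (Clone E6-1) cells, 5000/well in complete medium, exposed to compounds for 40 hr at 37C; intracellular ATP measured by CellTiter-Glo luminescence after 20 min at room temperature. AC50 from Hill fits.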

Q: Which Potency does the source give for `Oc1c(Cl)c(Cl)cc(Cl)c1Cl` here?
A: 49.1 µM (active)

Q: With `O=[N+]([O-])c1c(Cl)c(Cl)c(Cl)c(Cl)c1Cl` as the compound, how does the Potency read?
A: > 92 µM (inactive)

Q: For `CN1CSC(=S)N(C)C1`, which Potency is on record?
A: 57.6 µM (active)

Q: For `ClCC(Cl)Cl`, which Potency is on record?
A: > 92 µM (inactive)

Q: Which Potency does the source give for `CC(C)Br` here?
A: > 92 µM (inactive)

Q: With `Cc1cc(-c2cc(C)c(N)c(C)c2)cc(C)c1N` as the compound, how does the Potency read?
A: > 92 µM (inactive)

Q: With `O=C(O)C(Cl)Br` (configuration not stated) as the compound, how does the Potency read?
A: > 92 µM (inactive)

Q: For `COP(=S)(OC)SCn1nnc2ccccc2c1=O`, which Potency is on record?
A: > 92 µM (inactive)

Q: With `O=C(O)c1cccc(Cl)c1` as the compound, how does the Potency read?
A: > 92 µM (inactive)

Q: With `OCCCCO` as the compound, how does the Potency read?
A: > 92 µM (inactive)

Q: With `Cc1ccc2c(c1N)C(=O)c1ccccc1C2=O` as the compound, how does the Potency read?
A: > 92 µM (inactive)

Q: For `COc1ccccc1N`, which Potency is on record?
A: > 92 µM (inactive)

Q: For `c1ccc(N=NNc2ccccc2)cc1`, which Potency is on record?
A: > 92 µM (inactive)

Q: For `CN(C)c1ccc(N)cc1`, which Potency is on record?
A: 72.8 µM (active)

Q: With `O=[N+]([O-])/C=C/c1ccccc1` as the compound, how does the Potency read?
A: 9.79 µM (active)

Test: Cell Viability - Hek293 (AID 427;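 active = compounds whose dose-response curve shows a full or clear partial loss of cell viability, called from curve shape rather than a numeric limit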;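 note: cells exposed to compound for 40 hours at 37 °C before reading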)
Conditions: qHTS
Outline: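 HEK293 cells in complete medium were exposed to compound for 40 hr at 37 °C, then cellular ATP was read by CellTiter-Glo luminescence. Data were normalized to DMSO (basal) and 100 uM tamoxifen (100% inhibition), and AC50 came from Hill fits.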

Q: For `O=C(O)C(Br)Br`, which Potency is on record?
A: > 92 µM (inactive)

Q: With `Cc1ccc(OP(=O)(Oc2ccc(C)cc2)Oc2ccc(C)cc2)cc1` as the compound, how does the Potency read?
A: > 92 µM (inactive)

Q: For `Nc1ccc(Cc2ccc(N)c(Cl)c2)cc1Cl`, which Potency is on record?
A: > 92 µM (inactive)

Q: Which Potency does the source give for `CN(C)c1ccc(N(C)C)cc1` here?
A: > 92 µM (inactive)

Q: Which Potency does the source give for `ClCC(Cl)Cl` here?
A: > 92 µM (inactive)

Q: For `CC(C)Br`, which Potency is on record?
A: > 92 µM (inactive)

Q: Which Potency does the source give for `O=[N+]([O-])c1ccc(O)c([N+](=O)[O-])c1` here?
A: > 92 µM (inactive)

Q: For `CC(C)[N+](=O)[O-]`, which Potency is on record?
A: > 92 µM (inactive)

Q: With `CCCC[N+](=O)[O-]` as the compound, how does the Potency read?
A: > 92 µM (inactive)

Q: Which Potency does the source give for `Cc1cc(-c2cc(C)c(N)c(C)c2)cc(C)c1N` here?
A: > 92 µM (inactive)

Q: For `Nc1cc(Cl)ccc1O`, which Potency is on record?
A: > 92 µM (inactive)

Q: With `CCN(N=O)C(N)=O` as the compound, how does the Potency read?
A: > 92 µM (inactive)

Q: For `N#CC(Cl)(Cl)Cl`, which Potency is on record?
A: > 92 µM (inactive)

Q: For `CCCCC(CC)COC(=O)c1ccc(C(=O)OCC(CC)CCCC)c(C(=O)OCC(CC)CCCC)c1` (configuration not stated), which Potency is on record?
A: > 92 µM (inactive)

Q: For `O=C(O)C(Br)CBr` (configuration not stated), which Potency is on record?
A: > 92 µM (inactive)

Q: Which Potency does the source give for `Nc1c(Br)cc([N+](=O)[O-])cc1[N+](=O)[O-]` here?
A: > 92 µM (inactive)

Q: For `O=[N+]([O-])c1ccccc1CCl`, which Potency is on record?
A: > 92 µM (inactive)

Q: Which Potency does the source give for `Cc1cc(C)cc(OP(=O)(Oc2cc(C)cc(C)c2)Oc2cc(C)cc(C)c2)c1` here?
A: > 92 µM (inactive)

Q: For `N#CC(Br)Br`, which Potency is on record?
A: > 92 µM (inactive)

Q: Which Potency does the source give for `O=C(O)C(Cl)Br` (configuration not stated) here?
A: > 92 µM (inactive)

Q: For `Nc1ccc([N+](=O)[O-])cc1N`, which Potency is on record?
A: > 92 µM (inactive)

Q: Which Potency does the source give for `O=C(O)c1cccc(Cl)c1` here?
A: > 92 µM (inactive)

Q: For `Cc1cc(N=Nc2ccccc2C)ccc1N`, which Potency is on record?
A: > 92 µM (inactive)

Q: Which Potency does the source give for `OCCCCO` here?
A: > 92 µM (inactive)

Q: With `O=[N+]([O-])c1cc(Cl)c(Cl)c(Cl)c1` as the compound, how does the Potency read?
A: > 92 µM (inactive)

Q: For `CC(C)(COCC1CO1)COCC1CO1` (configuration not stated), which Potency is on record?
A: > 92 µM (inactive)

Q: With `Cc1ccc2c(c1N)C(=O)c1ccccc1C2=O` as the compound, how does the Potency read?
A: > 92 µM (inactive)

Q: Which Potency does the source give for `COc1ccccc1N` here?
A: > 92 µM (inactive)

Q: With `CC(C)(C)OOC(=O)c1ccccc1` as the compound, how does the Potency read?
A: > 92 µM (inactive)

Q: Which Potency does the source give for `c1ccc(N=NNc2ccccc2)cc1` here?
A: > 92 µM (inactive)

Q: With `COC(C)(C)C` as the compound, how does the Potency read?
A: > 92 µM (inactive)

Q: With `C(CCOCC1CO1)COCC1CO1` (configuration not stated) as the compound, how does the Potency read?
A: > 92 µM (inactive)
